Screen size: about 48,000 compounds; about 13,000 (27%) showed an effect of 50% or more. This is one part of the list.

This experiment deals with Wolbachia pipientis. The experiment can be described thus: Anti-Wolbachia Cell-Based Screen. The experiment is classed as functional. Also noted: scale not given: in the data most compounds retested in dose-response had high values. To be noted: 5 µM.
`CCc1ccc(C2COCCN2C(=O)Nc2cccc(C(C)=O)c2)o1` (stereo not drawn): the “Percent Effect” value was -4.107%. To `Cc1cnn(C2CN(CC(=O)NCCc3ccccc3)C2)c1` belongs -5.59%.

As for `CCCNc1ncc(CN2CCC3(CC2)CNC(=O)C3)cn1`, the “Percent Effect” value was determined as -5.134%. The figure for `COCCN(C)[C@@H]1c2ccccc2C2(CCNCC2)[C@H]1O` is 2.267%. To `CCCS(=O)(=O)N1CCC2(CN(c3ccsc3)C(=O)CN2C)C1.O=C(O)C(F)(F)F` (stereo not drawn) belongs 2.599%; to `Cc1nc(CNC(=O)Nc2ccc3c(c2)CCCN3C)sc1C`, 18.83%. To `Cc1ccc(C)c(NC(=O)Cn2nc(C)c(C#N)c2N)c1` belongs -3.359%; to `CC1(C)OC(=O)N(CCCC(=O)c2ccc(F)cc2)C1=O`, 116.7%. Regarding `O=C(CCc1ccsc1)NS(=O)(=O)Cc1ccon1`, the “Percent Effect” value is -50.57%. The figure for `CCOCCNC(=O)c1cccc(S(=O)(=O)NC[C@@H]2C[C@H](F)CN2)c1` is -1.824%; for `COc1cccc(OCc2cc(C(=O)NC[C@@H]3CCCN3)n[nH]2)c1` it is -13.46%; for `COc1cccc(-c2ccc3nc(C4CCN(C(C)=O)CC4)nn3c2)c1` it is 108.3%. Consider `CCc1nc(C)sc1CN1CC[C@@](O)(C2CCOCC2)[C@H](C)C1`, for which the “Percent Effect” value turned out to be 107.2%.

Turning to `COc1ccc(-c2n[nH]c(C)c2CC(=O)NCC2CCCO2)cc1` (stereo not drawn), the “Percent Effect” value is given as 140.4%. In the case of `COCC(C)NS(=O)(=O)c1ccc(Br)cn1` (stereo not drawn), the “Percent Effect” value is -13.48%.

Regarding `CCNC(=O)NCc1ccccc1NS(=O)(=O)c1ccccc1`, the “Percent Effect” value stood at 26.47%. The figure for `Cc1cc(NC(=O)NCC(CC(C)C)N2CCOCC2)n(C)n1` (stereo not drawn) is 103.9%; for `CCOC(=O)N1[C@@H](c2ccco2)[C@@H](CO)C[C@]12CCCCNC2=O` it is 109.7%.

As to `COCCN(Cc1ccccn1)C(=O)Nc1cccnc1N1CCCC1`, the “Percent Effect” value came to -3.62%. The figure for `Cc1ncccc1CNCC1CCCN1c1cccnn1` (stereo not drawn) is 86.13%. As to `CC(C)c1nc(C2CCCN2Cc2ccccc2C#N)no1` (stereo not drawn), the “Percent Effect” value is 6.567%. To `CCCC(=O)N1CCN(CCN(C)C)c2nc(C)ccc2C1.O=C(O)C(F)(F)F.O=C(O)C(F)(F)F` belongs -16.06%; to `O=C(NCCc1nncn1C1CC1)C1SCCc2sccc21` (stereo not drawn), -5.898%. The figure for `Nc1ccnc(N2CCC(Cc3ccccc3Cl)(C(=O)O)CC2)n1` is 5.255%; for `CCOCc1ncn2c1CN(C(=O)Nc1ccccc1CC)CC2` it is 104.8%. To `CC(=O)N[C@@H]1CN(C2CCN(c3cccc(Cl)c3)CC2)C[C@H]1C(C)C` belongs 15.95%.

In the case of `Cc1ncsc1CNC(=O)N1CCN(Cc2ccccc2)CC1C` (stereo not drawn), the “Percent Effect” value came out at -7.787%. As for `COc1cccc(CN2CCC3(CCN(c4ncc(F)cn4)CC3)C2)c1.O=C(O)C(F)(F)F`, the “Percent Effect” value was -1.729%.

`CCc1cccc(NC(=O)N2CCn3cnc(COC)c3C2)c1`: the “Percent Effect” value was determined as 112.6%. `CO[C@H]1CO[C@@]2(CCCN(C(=O)C3=CCCCC3)C2)C1`: the “Percent Effect” value is on record as -11.4%.

Take `Cc1cnn(CC2CCCN2C(=O)c2cc(C)no2)c1` (stereo not drawn): the “Percent Effect” value worked out at 3.618%. Consider `Cn1ccnc1SCCNC(=O)c1c[nH]nc1C1CCCCC1`, for which the “Percent Effect” value is reported as -10.23%. The figure for `CCCc1ccc(CN2CCN(C(=O)CC(C)C)[C@@H]3CS(=O)(=O)C[C@@H]32)o1` is -2.422%.

Values taken from ChEMBL document CHEMBL3988442, “University of Dundee, Small-Polar-MMV Screening Library” (2021).
